IDE exosite inh: insulin-degrading enzyme (human) exo-site inhibition; P14735; purified IDE, FL-6b probe fluorescence polarization; hits give low values; z-score at 20 µM; actives 6.3% (n = 17,000);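 active means z-score of -3 or lower, meaning strong loss of probe binding signal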;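 further: His-tagged human IDE residues 42-1019 made in E. coli with 30 nM FL-6b probe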
* marks the source's active call; other numbers are inactive results. Shown is part of a subset that was picked to be rich in hits.

What do the screens show for `O=C(c1ccccn1)N1CC(=O)N2[C@H](C1)[C@H](c1ccc(C#Cc3ccccc3)cc1)[C@@H]2CO`?
IDE exosite inh: -6.4*

What do the screens show for `Cc1ccccc1-c1ccc([C@@H]2[C@@H](CO)N3C(=O)CN(C(=O)Nc4cccc(F)c4)C[C@H]23)cc1`?
IDE exosite inh: -2.1

Results for CN1CCCCN2[C@H](CO)[C@@H](c3ccc(C#Cc4ccccc4F)cc3)[C@@H]2C1 ?
IDE exosite inh: -8.6*

How did COCC#Cc1ccc([C@H]2[C@H]3CN(C(=O)COC)CCCCN3[C@H]2CO)cc1 do in these assays?
IDE exosite inh: 2.4

How did C[C@H](NC(=O)C[C@H]1CC[C@@H]2[C@@H](COc3ccc(NS(=O)(=O)c4ccc(Cl)cc4)cc3C(=O)N2C)O1)c1ccccc1 do in these assays?
IDE exosite inh: -0.44

What do the screens show for `COCC#Cc1ccc([C@H]2[C@H](CO)N3CCCCN(S(=O)(=O)c4ccccc4F)C[C@@H]23)cc1`?
IDE exosite inh: 1.1

How did Cc1ccccc1S(=O)(=O)N1CCCCN2[C@H](CO)[C@@H](c3ccc(-c4cncnc4)cc3)[C@@H]2C1 do in these assays?
IDE exosite inh: -4.6*

What do the screens show for `CCCC#Cc1ccc([C@H]2[C@@H](CO)N3C(=O)CN(C(=O)Cc4cccnc4)C[C@H]23)cc1`?
IDE exosite inh: -3

How did O=C([C@H]1[C@H](CO)[C@H]2Cn3c(ccc(C4=CCCCC4)c3=O)[C@@H]1N2Cc1nccs1)N1CCCCC1 do in these assays?
IDE exosite inh: -0.082

Results for O=C(Nc1ccccc1F)N1CC(=O)N2[C@H](C1)[C@@H](c1ccc(-c3ccc(F)cc3)cc1)[C@@H]2CO ?
IDE exosite inh: -1.3

How did O=C(Cc1ccccc1)N1CC(=O)N2[C@H](CO)[C@@H](c3ccc(C4=CCCC4)cc3)[C@@H]2C1 do in these assays?
IDE exosite inh: 1.7

Results for COc1ccccc1-c1ccccc1[C@H]1[C@@H](C#N)N(C(=O)CN(C)C)[C@@H]1CO ?
IDE exosite inh: 0.32

Results for N#C[C@H]1[C@@H](c2ccccc2C2=CCCC2)[C@@H](CO)N1C(=O)c1cccc(F)c1 ?
IDE exosite inh: 0.12

What do the screens show for `COCC(=O)N1[C@H](C#N)[C@H](c2ccccc2-c2cccc(OC)c2)[C@@H]1CO`?
IDE exosite inh: 4.3

How did C[C@@H]1CN([C@H](C)CO)C(=O)c2cccc(NC(=O)c3nc4ccccc4s3)c2O[C@H]1CN(C)C(=O)Nc1ccc2c(c1)OCO2 do in these assays?
IDE exosite inh: -0.17

How did CS(=O)(=O)N1CC(=O)N2[C@H](C1)[C@@H](c1ccc(C#Cc3cccc(F)c3)cc1)[C@@H]2CO do in these assays?
IDE exosite inh: 0.91

How did C[C@@H]1CCn2nncc2COC[C@H]2CCCN2C1=O do in these assays?
IDE exosite inh: -1.1

What do the screens show for `CC(=O)N1CCCCN2[C@@H](CO)[C@H](c3ccc(-c4ccccc4)cc3)[C@@H]2C1`?
IDE exosite inh: -0.87

Results for CCCC#Cc1cnc2c(c1)C(=O)N([C@H](C)CO)C[C@H](C)[C@@H](CN(C)C(=O)Nc1cc(F)ccc1F)O2 ?
IDE exosite inh: -1.7

Results for CCC(=O)N1CC2(C1)CN(Cc1cccc(Cl)c1)[C@@H](CO)c1[nH]c3cc(OC)ccc3c12 ?
IDE exosite inh: -3.3*

How did CCCC#Cc1ccc([C@@H]2[C@H](CO)N3CCCCN(C(=O)NC4CCCC4)C[C@@H]23)cc1 do in these assays?
IDE exosite inh: -5.2*

What do the screens show for `COc1ccc(C#Cc2ccc([C@H]3[C@@H](CO)N4CCCCN(S(=O)(=O)c5cn(C)cn5)C[C@@H]34)cc2)cc1`?
IDE exosite inh: 0.19

What do the screens show for `C/C=C/c1ccc([C@H]2[C@@H](CO)N(S(=O)(=O)CC)[C@@H]2CN(C)C(=O)CC)cc1`?
IDE exosite inh: -0.94

Results for CC(C)C#Cc1ccc([C@H]2[C@H](CO)N3C(=O)CN(C(=O)c4ccccn4)C[C@@H]23)cc1 ?
IDE exosite inh: 1.4

What do the screens show for `CO[C@H]1CN(C)C(=O)c2ccc(NC(=O)c3cccc(F)c3)cc2OC[C@@H](C)NC[C@H]1C`?
IDE exosite inh: 0.39

What do the screens show for `O=C(c1ccccc1)N1CC(=O)N2[C@H](CO)[C@H](c3ccc(C#CC4CC4)cc3)[C@H]2C1`?
IDE exosite inh: 4.4

Results for O=C(Nc1ccccc1)N1CCCCN2[C@H](C1)[C@@H](c1ccc(C#CC3CC3)cc1)[C@@H]2CO ?
IDE exosite inh: -1.1

What do the screens show for `Cc1ccccc1S(=O)(=O)N1[C@@H](C#N)[C@H](c2ccc(-c3ccccc3)cc2)[C@@H]1CO`?
IDE exosite inh: 0.79

What do the screens show for `OC[C@@H]1[C@@H](c2ccc(/C=C/c3ccccc3)cc2)[C@@H]2CN(Cc3cccnc3)CCCCN12`?
IDE exosite inh: -0.94

Results for COCC#Cc1ccc([C@@H]2[C@H](CO)N3C(=O)CN(C(=O)Nc4ccc(F)cc4)C[C@@H]23)cc1 ?
IDE exosite inh: 2.1

How did Cc1ccc(CN2CC(=O)N3[C@H](CO)[C@@H](c4ccc(-c5ccccc5F)cc4)[C@@H]3C2)cc1 do in these assays?
IDE exosite inh: -0.23

Screens from PubChem.
